Structures are written as SMILES. ± gives the standard deviation of the averaged measurements.
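Further: TDF denotes transformed human dermal fibroblasts of mesenchymal origin.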

This test deals with HCC1569. Description: cell number relative to DMSO (% of DMSO); higher = more cells (less growth inhibition / toxicity). The note with it: concentration: 10 µM; 24 h. In short, it runs like this:
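For HCC1569 and TDF cells, compounds at 10 µM were applied for 24 h at 37 °C in triplicate in 384-well plates. Cells were fixed in 3.7% formaldehyde, stained for H1.0 and with DAPI, and imaged at ×10 over six fields per well. The endpoint, H1.0 nuclear intensity or cell number, is shown as percent of the plate control using the median of replicates. Positional effects were smoothed for HCC1569 only.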
On to `Cl.NCCNC(=O)c1ncsc1-c1cccc(F)c1` [Ro 41-1049 hydrochloride], for which the cell number came to 97.5.
`CCn1nc(C(=O)O)c(=O)c2cc3c(cc21)OCO3` [Cinoxacin] gave a cell number of 97.6.
With `CCOC(=O)CCNc1cc(N2CCc3ccccc3CC2)nc(-c2ccccn2)n1`, the cell number turned out to be 78.8.
As for `CCCCCC=CCC=CCC=CCCCCCCC(=O)O` [8(Z), 11(Z), 14(Z)-Eicosatrienoic Acid], the cell number was 97.9.
For the molecule `CCn1cc(C(=O)O)c(=O)c2cc(F)c(N3CCNC(C)C3)c(F)c21.Cl` (stereo not given) [Lomefloxacin hydrochloride], the cell number stood at 101.
With `CCCCCC=CCC=CC=CC=CC(SCC(NC(C)=O)C(=O)O)C(O)CCCC(=O)O` (stereo not given) [N-Acetyl-leukotriene E4], the cell number was 103.
For `CCCn1c(=O)c2[nH]c(-c3ccc(OCC(=O)NCCN)cc3)nc2n(CCC)c1=O` [Xanthine amine congener], the cell number stood at 97.6.
For the molecule `CCCCCC=CCC=CCC=CC=CC(O)CCCC(=O)O` (stereo not given), the cell number was found to be 97.
In the case of `CCSC(N)=Nc1ccc(C(F)(F)F)cc1.Cl` [TFPI hydrochloride], the cell number is 79.3.
For `CN(C)C(=O)Nc1cccc(-c2ccc(N(C)C)cc2)c1` [3-(4'-(dimethylamino)-[1,1'-biphenyl]-3-yl)-1,1-dimethylurea] the value was 101.
`Cl.OCC1NCC(O)C(O)C1O` (stereo not given) [1-Deoxynojirimycin hydrochloride] displayed a cell number of 97.8.
`CCCCCCCCCC(=O)O` [Decanoic acid]: the cell number amounted to 105.
The figure for `Nc1ccc(CCNc2ncnc3c2ncn3C2OC(CO)C(O)C2O)cc1` (stereo not given) [N6-2-(4-Aminophenyl)ethyladenosine] is 101; for `C[N+]1(C)C2CC(OC(=O)C(O)(c3cccs3)c3cccs3)CC1C1OC12.[Br-]` (stereo not given) [Tiotropium Bromide] it is 105.
The figure for `Cc1cc2cc3c(C)cc(=O)oc3c(C)c2o1` [4,5',8-Trimethylpsoralen] is 97.9; for `CC1=C(C)C(=O)C(C(CCCCCC(=O)O)c2ccccc2)=C(C)C1=O` (stereo not given) [Seratrodast] it is 107; for `CC1=c2[nH]c3c(c2CCN1)C=CC(=O)C=3.Cl.O.O` it is 98.2.
The figure for `CCc1nn(CCCN2CCN(c3cccc(Cl)c3)CC2)c(=O)n1CCOc1ccccc1` is 92.2; for `COc1cc2nc(N(C)CCCNC(=O)C3CCCO3)nc(N)c2cc1OC` (stereo not given) [Alfuzosin] it is 99.7; for `CN1CCN(C2=Nc3cc(F)ccc3Cc3ccccc32)CC1` [Fluperlapine] it is 104.
`CC(OC1OCCN(Cc2nc(=O)[nH][nH]2)C1c1ccc(F)cc1)c1cc(C(F)(F)F)cc(C(F)(F)F)c1` (stereo not given) [Aprepitant]: the cell number was found to be 101.
Consider `OCC1OC(Oc2ccc(O)cc2)C(O)C(O)C1O` (stereo not given) [Arbutin], for which the cell number was found to be 99.6.
Turning to `CC(Cc1ccccc1)(NC(=O)CN)c1ccccc1.Cl` (stereo not given), the cell number came to 97.7.
Regarding `CN(Cc1cc(Br)cc(Br)c1N)C1CCCCC1` [Bromhexine], the cell number worked out at 98.8.
Molecule `CC(C)NCC(O)c1ccc(O)c(O)c1.Cl` (racemic) registered a cell number of 104.
As to `COc1cc2c(cc1OC)-c1cc3ccc(OC)c(OC)c3c[n+]1CC2.[Cl-]` [Palmatine chloride], the cell number was 100.
Molecule `COc1cccc2c1C(=O)c1c(O)c3c(c(O)c1C2=O)CC(O)(C(C)=O)CC3OC1CC(N)C(O)C(C)O1` (stereo not given) [Daunorubicin] registered a cell number of 53.3 ± 2.3.
Turning to `CCCCCN(C)CCC(O)(P(=O)(O)O)P(=O)(O)O` [Ibandronate], the cell number amounted to 103.
The molecule `CCCCCCCCCCCCC(O)C(=O)O` (stereo not given) [2-Hydroxymyristic acid] returned a cell number of 103.
Regarding `COc1ccc(-c2cc(=O)c3c(OC)c(OC)c(OC)cc3o2)cc1OC` [Sinensetine], the cell number came out at 101.
Turning to `COc1cc2c(cc1OC)-c1cc(=Nc3c(C)cc(C)cc3C)n(C)c(=O)n1CC2.Cl` [Trequinsin.HCl], the cell number was determined as 102.
`O=C1Nc2ccccc2C1=C1Nc2ccccc2C1=O` [Indirubin] gave a cell number of 97.2.
`CC[N+](CC)(CC)CC(=O)Nc1c(C)cccc1C.[Br-]` [Lidocaine N-ethyl bromide quaternary salt] showed a cell number of 106.
Regarding `O=C(NOCC1CC1)c1ccc(F)c(F)c1Nc1ccc(I)cc1Cl`, the cell number stood at 77.6.
`CC(C)Cc1ccc(C(C)C(=O)NO)cc1` (stereo not given) [Ibuproxam]: the cell number came to 103.
For `C#C[C@@]1(OC(C)=O)CC[C@H]2[C@@H]3CCC4=CC(=O)CC[C@@H]4[C@H]3CC[C@@]21C` [(17beta)-17-ethynyl-3-oxoestr-4-en-17-yl acetate] the value was 90.4.
The molecule `CC(C)NCC(O)COc1cccc2[nH]ccc12` (stereo not drawn) [S(-)-Pindolol] displayed a cell number of 102.
For `O=C(O)C=CC(=O)O.c1cnc(N2CCN(Cc3ccc4c(c3)OCO4)CC2)nc1` [Piribedil maleate] the value was 101.
The figure for `CCC1(O)CC2CN(CCc3c([nH]c4ccccc34)C(C(=O)OC)(c3cc4c(cc3OC)N(C=O)C3C(O)(C(=O)OC)C(OC(C)=O)C5(CC)C=CCN6CCC43C65)C2)C1.O=S(=O)(O)O` (stereo not given) [Vincristine sulfate] is 57.3 ± 1; for `CCN1CCCC1CNC(=O)c1c(OC)ccc(I)c1O` (stereo not given) it is 106.

The values above are taken from the supplement of paper PMC7156485.
